Our source for the inhibition values is ChEMBL document CHEMBL1961873, “Compounds: GSK PKIS; Assays: Nanosyn kinase panel” (2012).

The target of experiment [1] is Sphingosine kinase 1 (Homo sapiens) (UniProt Q9NYA1). The following applies: at 1 µM.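 Further: mean SPHK1 inhibition value reported from the GSK PKIS kinase panel screen.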
For experiment [2], the target named is T1, Sphingosine kinase 2 (Homo sapiens) (UniProt Q9NRA0).
T1 sequence (whole entry): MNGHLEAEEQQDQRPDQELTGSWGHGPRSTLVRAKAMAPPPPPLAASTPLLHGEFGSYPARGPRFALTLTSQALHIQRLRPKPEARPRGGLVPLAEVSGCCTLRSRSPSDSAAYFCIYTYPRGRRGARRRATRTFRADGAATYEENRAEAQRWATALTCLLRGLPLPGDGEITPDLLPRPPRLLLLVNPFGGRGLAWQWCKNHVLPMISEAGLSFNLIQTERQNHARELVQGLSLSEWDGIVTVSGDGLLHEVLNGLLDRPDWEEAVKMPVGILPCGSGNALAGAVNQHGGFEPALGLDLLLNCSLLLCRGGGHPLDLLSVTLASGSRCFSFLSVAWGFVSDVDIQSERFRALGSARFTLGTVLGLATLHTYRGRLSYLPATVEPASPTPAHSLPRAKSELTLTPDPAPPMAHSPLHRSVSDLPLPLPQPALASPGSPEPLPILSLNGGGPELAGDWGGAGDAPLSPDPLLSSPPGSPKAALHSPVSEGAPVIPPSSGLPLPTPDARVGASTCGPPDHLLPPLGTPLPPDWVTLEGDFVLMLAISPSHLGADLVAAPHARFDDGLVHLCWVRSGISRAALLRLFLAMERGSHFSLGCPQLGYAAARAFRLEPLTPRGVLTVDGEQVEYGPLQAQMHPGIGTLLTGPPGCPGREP
The following applies: at 0.1 µM.

Experiment [3] addresses T1, Sphingosine kinase 2 (Homo sapiens). The following applies: at 1 µM.
Experiment [4] concerns the target Casein kinase II subunit alpha (Homo sapiens) (UniProt P68400). The following applies: at 0.1 µM.
For experiment [5] the target is unchanged. The following applies: at 1 µM.
The target of experiment [6] is T2, Inhibitor of nuclear factor kappa-B kinase subunit alpha (Homo sapiens) (UniProt O15111).
T2 sequence (whole entry): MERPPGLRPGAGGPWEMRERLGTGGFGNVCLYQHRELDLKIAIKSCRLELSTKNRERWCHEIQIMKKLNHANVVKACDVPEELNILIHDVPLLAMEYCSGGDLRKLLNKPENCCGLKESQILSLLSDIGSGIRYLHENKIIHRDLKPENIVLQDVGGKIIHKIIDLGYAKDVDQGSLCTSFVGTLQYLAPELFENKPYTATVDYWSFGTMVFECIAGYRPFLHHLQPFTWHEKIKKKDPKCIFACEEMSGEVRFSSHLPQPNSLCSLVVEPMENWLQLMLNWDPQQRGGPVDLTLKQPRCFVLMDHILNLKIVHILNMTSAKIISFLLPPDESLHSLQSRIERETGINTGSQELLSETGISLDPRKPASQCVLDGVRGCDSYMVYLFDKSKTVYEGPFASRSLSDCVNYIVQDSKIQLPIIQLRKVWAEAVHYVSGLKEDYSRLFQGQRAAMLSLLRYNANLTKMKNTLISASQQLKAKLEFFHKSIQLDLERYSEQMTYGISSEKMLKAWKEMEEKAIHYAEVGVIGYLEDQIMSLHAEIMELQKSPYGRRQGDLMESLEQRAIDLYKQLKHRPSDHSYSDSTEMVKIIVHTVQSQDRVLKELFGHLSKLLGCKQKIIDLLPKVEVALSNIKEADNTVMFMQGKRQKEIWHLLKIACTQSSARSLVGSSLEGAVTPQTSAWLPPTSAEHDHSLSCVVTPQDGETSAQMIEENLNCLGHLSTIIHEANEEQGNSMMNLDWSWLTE
Particulars: at 0.1 µM.

Experiment [7] addresses T2, Inhibitor of nuclear factor kappa-B kinase subunit alpha (Homo sapiens). Particulars: at 1 µM.
In experiment [8] the target is T3, Inhibitor of nuclear factor kappa-B kinase subunit beta (Homo sapiens) (UniProt O14920).
T3 sequence (whole entry): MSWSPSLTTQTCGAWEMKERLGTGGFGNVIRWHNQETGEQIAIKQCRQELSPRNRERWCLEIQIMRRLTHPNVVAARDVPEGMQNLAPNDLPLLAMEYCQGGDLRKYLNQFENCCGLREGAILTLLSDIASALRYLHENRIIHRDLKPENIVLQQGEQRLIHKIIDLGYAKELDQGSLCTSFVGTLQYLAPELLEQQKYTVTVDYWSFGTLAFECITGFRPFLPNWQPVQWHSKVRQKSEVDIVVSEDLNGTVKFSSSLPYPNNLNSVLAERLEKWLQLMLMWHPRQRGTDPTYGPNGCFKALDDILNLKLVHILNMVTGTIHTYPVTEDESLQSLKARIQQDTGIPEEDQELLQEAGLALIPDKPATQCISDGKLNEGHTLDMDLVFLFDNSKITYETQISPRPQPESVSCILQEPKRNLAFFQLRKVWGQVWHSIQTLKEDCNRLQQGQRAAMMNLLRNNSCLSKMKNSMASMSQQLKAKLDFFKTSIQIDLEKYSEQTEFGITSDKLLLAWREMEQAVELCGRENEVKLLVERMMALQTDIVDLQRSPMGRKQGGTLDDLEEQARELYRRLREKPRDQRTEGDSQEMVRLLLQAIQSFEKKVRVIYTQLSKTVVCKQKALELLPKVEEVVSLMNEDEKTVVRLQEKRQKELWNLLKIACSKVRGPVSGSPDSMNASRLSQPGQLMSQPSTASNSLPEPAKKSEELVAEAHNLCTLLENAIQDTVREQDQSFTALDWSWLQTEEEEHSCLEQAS
The following applies: at 0.1 µM.

Experiment [9] deals with T3, Inhibitor of nuclear factor kappa-B kinase subunit beta (Homo sapiens). The following applies: at 1 µM.
Experiment [10] addresses T4, Inhibitor of nuclear factor kappa-B kinase subunit epsilon (Homo sapiens) (UniProt Q14164).
T4 sequence (whole entry): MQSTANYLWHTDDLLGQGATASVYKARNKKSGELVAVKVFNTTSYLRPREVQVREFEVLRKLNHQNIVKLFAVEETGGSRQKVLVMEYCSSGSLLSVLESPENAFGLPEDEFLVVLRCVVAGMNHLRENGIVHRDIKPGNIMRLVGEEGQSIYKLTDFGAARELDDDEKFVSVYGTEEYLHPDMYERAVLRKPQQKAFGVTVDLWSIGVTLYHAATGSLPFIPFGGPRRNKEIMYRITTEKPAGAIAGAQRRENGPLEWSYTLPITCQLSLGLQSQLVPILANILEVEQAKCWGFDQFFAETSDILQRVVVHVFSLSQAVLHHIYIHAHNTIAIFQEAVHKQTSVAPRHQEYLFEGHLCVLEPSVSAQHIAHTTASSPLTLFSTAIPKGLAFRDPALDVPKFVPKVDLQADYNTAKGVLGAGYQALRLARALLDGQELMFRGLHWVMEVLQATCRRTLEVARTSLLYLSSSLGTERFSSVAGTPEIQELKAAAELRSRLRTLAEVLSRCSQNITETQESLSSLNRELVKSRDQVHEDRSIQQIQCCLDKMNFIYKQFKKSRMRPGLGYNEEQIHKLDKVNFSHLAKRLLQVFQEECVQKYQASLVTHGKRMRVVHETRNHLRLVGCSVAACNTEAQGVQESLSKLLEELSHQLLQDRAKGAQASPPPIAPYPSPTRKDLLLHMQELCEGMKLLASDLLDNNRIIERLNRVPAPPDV
The following applies: at 0.1 µM.

The target of experiment [11] is T4, Inhibitor of nuclear factor kappa-B kinase subunit epsilon (Homo sapiens). Particulars: at 1 µM.
Experiment [12] deals with T5, Serine/threonine-protein kinase Nek1 (Homo sapiens) (UniProt Q96PY6).
T5 sequence (whole entry): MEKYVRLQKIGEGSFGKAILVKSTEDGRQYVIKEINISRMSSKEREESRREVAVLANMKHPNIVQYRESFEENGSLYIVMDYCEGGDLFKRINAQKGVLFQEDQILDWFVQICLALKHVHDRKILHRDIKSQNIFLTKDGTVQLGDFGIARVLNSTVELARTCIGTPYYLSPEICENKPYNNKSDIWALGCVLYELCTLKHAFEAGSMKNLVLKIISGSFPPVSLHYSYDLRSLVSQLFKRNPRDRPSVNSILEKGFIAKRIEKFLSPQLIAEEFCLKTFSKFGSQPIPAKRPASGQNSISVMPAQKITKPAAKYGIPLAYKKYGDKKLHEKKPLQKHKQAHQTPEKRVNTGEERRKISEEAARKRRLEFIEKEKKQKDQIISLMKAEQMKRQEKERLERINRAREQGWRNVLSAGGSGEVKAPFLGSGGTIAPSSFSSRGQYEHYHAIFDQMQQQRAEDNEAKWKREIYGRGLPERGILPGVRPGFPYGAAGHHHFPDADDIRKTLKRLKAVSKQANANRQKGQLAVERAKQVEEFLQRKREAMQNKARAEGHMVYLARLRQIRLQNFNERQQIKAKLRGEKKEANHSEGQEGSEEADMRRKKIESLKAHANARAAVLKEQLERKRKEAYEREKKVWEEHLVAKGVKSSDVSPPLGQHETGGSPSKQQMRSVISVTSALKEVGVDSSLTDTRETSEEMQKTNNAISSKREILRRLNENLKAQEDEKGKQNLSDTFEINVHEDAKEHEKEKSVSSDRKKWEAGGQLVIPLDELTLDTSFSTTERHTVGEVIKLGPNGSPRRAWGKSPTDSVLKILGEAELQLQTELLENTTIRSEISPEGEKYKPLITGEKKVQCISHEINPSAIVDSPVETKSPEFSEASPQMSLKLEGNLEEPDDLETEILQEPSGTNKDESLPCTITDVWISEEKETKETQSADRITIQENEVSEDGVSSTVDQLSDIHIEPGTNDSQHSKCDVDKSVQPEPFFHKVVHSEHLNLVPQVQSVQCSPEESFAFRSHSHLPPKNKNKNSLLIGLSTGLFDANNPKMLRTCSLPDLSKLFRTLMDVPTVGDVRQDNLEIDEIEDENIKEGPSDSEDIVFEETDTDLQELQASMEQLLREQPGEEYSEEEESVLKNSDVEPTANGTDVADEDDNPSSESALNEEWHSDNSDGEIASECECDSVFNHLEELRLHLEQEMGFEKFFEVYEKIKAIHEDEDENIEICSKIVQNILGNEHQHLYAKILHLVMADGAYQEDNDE
The following applies: at 0.1 µM.

In experiment [13] the target is T5, Serine/threonine-protein kinase Nek1 (Homo sapiens). Particulars: at 1 µM.
In experiment [14] the target is T6, Serine/threonine-protein kinase Nek2 (Homo sapiens) (UniProt P51955).
T6 sequence (whole entry): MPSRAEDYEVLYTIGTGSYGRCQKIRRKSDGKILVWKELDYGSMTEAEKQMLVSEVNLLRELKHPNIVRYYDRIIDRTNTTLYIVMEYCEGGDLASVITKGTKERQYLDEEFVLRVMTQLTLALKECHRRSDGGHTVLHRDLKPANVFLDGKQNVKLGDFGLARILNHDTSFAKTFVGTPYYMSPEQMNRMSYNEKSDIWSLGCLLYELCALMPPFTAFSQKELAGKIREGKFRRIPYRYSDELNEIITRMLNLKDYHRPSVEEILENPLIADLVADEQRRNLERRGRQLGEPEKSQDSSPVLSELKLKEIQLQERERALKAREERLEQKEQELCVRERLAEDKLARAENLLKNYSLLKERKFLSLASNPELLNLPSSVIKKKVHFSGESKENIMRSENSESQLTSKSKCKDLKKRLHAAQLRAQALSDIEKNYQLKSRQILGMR
Particulars: at 0.1 µM.

Experiment [15] has as its target T6, Serine/threonine-protein kinase Nek2 (Homo sapiens). The following applies: at 1 µM.
The target of experiment [16] is Serine/threonine-protein kinase Nek6 (Homo sapiens) (UniProt Q9HC98). Particulars: at 0.1 µM.
Sequence of Serine/threonine-protein kinase Nek6 (Homo sapiens) (Q9HC98 whole entry): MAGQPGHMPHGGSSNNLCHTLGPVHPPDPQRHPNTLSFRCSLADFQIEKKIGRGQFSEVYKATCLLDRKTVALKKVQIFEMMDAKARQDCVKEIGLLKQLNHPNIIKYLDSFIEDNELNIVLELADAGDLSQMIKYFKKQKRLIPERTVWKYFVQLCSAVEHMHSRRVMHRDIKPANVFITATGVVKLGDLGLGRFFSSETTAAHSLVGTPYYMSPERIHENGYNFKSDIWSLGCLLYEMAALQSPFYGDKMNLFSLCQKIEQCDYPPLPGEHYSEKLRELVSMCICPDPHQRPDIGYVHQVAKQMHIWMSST
Experiment [17] has the same target. Particulars: at 1 µM.
Experiment [18] deals with Serine/threonine-protein kinase Nek7 (Homo sapiens) (UniProt Q8TDX7). The following applies: at 0.1 µM.
Sequence of Serine/threonine-protein kinase Nek7 (Homo sapiens) (Q8TDX7 whole entry, looked up): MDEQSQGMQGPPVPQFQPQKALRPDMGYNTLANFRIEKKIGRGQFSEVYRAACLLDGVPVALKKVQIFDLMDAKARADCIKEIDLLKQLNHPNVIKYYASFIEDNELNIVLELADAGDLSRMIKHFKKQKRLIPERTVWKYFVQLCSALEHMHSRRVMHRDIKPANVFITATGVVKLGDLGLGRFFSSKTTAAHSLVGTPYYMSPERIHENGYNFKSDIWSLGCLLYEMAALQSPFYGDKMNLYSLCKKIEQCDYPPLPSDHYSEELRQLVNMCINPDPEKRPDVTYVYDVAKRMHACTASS
The target is the same in experiment [19]. Particulars: at 1 µM.
Experiment [20] addresses T7, Serine/threonine-protein kinase Nek9 (Homo sapiens) (UniProt Q8TD19).
T7 sequence (whole entry): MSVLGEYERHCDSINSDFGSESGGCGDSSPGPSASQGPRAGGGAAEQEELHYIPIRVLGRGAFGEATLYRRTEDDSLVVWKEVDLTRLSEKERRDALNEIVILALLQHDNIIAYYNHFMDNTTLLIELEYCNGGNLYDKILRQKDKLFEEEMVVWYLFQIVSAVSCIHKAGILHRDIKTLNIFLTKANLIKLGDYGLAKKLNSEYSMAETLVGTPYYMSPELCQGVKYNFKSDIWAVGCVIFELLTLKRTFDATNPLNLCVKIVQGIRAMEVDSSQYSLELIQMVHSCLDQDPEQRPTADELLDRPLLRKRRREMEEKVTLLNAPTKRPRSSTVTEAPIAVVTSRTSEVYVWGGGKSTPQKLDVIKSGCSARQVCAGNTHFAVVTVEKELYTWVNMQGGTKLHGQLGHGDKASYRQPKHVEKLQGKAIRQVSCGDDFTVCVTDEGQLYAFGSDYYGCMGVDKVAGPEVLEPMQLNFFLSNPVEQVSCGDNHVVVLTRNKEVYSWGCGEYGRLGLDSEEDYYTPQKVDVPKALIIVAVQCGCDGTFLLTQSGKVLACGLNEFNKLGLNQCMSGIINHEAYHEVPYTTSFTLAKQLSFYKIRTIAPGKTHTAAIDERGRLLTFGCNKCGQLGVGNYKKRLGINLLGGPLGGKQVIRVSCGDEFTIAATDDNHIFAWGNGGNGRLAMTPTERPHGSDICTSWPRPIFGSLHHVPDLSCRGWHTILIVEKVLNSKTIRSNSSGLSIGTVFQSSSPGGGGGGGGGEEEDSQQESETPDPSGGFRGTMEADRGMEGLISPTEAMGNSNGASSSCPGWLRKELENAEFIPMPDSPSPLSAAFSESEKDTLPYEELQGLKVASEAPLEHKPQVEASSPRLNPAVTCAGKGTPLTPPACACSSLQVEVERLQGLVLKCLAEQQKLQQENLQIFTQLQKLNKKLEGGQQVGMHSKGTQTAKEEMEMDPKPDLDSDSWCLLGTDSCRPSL
Particulars: at 0.1 µM.

Sequence of Casein kinase II subunit alpha (Homo sapiens) (P68400 whole entry, looked up): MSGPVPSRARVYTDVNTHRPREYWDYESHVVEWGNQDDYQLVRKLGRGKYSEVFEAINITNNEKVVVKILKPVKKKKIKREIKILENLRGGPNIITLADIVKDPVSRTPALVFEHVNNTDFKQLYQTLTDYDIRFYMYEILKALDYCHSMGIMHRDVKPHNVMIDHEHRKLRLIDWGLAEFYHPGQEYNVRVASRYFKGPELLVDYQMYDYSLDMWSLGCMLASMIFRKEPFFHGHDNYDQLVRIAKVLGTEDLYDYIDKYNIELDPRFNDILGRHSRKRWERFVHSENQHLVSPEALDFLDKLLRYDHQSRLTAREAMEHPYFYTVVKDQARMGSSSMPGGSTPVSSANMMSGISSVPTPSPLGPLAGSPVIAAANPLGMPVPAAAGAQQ
Sequence of Sphingosine kinase 1 (Homo sapiens) (Q9NYA1 whole entry): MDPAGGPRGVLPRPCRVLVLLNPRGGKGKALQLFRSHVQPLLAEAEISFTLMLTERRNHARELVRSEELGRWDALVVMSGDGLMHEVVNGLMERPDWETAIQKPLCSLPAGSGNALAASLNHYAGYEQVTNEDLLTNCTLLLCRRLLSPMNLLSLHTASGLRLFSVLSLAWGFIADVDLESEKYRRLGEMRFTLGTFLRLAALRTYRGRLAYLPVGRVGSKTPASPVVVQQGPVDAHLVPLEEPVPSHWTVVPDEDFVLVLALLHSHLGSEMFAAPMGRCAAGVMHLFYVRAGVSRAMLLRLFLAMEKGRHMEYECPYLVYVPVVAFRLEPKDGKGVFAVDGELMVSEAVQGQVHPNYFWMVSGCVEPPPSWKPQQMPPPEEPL

On to `COc1cc(Nc2ncc3c(C)nc(-c4cccc(C(F)(F)F)c4)n3n2)cc(OC)c1OC`, for which the inhibition (commonly the relative decrease from the control value, in per cent) is -1.99% in [1]; 0.44% in [2]; -3.1% in experiment [3]; 9.99% in experiment [4]; 43.1% in [5]; -0.47% in [6]. For the same compound, the inhibition in experiment [7] stood at 4.04%; in [8] it was 3.58%; in [9], 3.21%; in experiment [10], 10.6%; in [11], 18.9%; in experiment [12], 4.76%. The inhibition in experiment [13] was 21.8%; in [14] it was 7.77%; in experiment [15] it was 37.5%; in experiment [16] it was 4.4%; in experiment [17], 9.1%; in experiment [18], 5.91%. In addition, the inhibition in experiment [19] was 10.5%; in experiment [20] it was 54.9%.
